How the values were obtained:
Experiment in all cases: PBM; 200 nM protein, PBS
Settings in all cases: dsDNA, one strand shown
HESX1 [1] = biological target: HESX1 (Homo sapiens, UniProt Q9UBX0 95-180, R165K)
SHOX [2] = biological target: SHOX (Homo sapiens, UniProt O15266 103-189)
ALX4 [3] = biological target: ALX4 (Homo sapiens, UniProt Q9H161 200-286)
ALX4 [4] = biological target: ALX4 (Homo sapiens, UniProt Q9H161 200-286, Q225E)
HESX1 [5] = biological target: HESX1 (Homo sapiens, UniProt Q9UBX0 95-180)
ALX1 [6] = biological target: ALX1 (Homo sapiens, UniProt Q15699 118-204, L144V)
ALX3 [7] = biological target: ALX3 (Homo sapiens, UniProt O95076 139-225, N203Q)
SHOX [8] = biological target: SHOX (Homo sapiens, UniProt O15266 103-189, R173C)
ALX1 [9] = biological target: ALX1 (Homo sapiens, UniProt Q15699 118-204, L144R)
ALX3 [10] = biological target: ALX3 (Homo sapiens, UniProt O95076 139-225)
PROP1 [11] = biological target: PROP1 (Homo sapiens, UniProt O75360 56-141)
HESX1 [12] = biological target: HESX1 (Homo sapiens, UniProt Q9UBX0 95-180, R109Q)
PROP1 [13] = biological target: PROP1 (Homo sapiens, UniProt O75360 56-141, R99H)
ALX3 [14] = biological target: ALX3 (Homo sapiens, UniProt O95076 139-225, L168Q)
HESX1 [15] = biological target: HESX1 (Homo sapiens, UniProt Q9UBX0 95-180, P111T)
ALX3 [16] = biological target: ALX3 (Homo sapiens, UniProt O95076 139-225, L168V)
PROP1 [17] = biological target: PROP1 (Homo sapiens, UniProt O75360 56-141, F88S)
HESX1 [18] = biological target: HESX1 (Homo sapiens, UniProt Q9UBX0 95-180, F115L)
ALX1 [19] = biological target: ALX1 (Homo sapiens, UniProt Q15699 118-204)
ALX3 [20] = biological target: ALX3 (Homo sapiens, UniProt O95076 139-225, N203S)
Chain of ALX3 (Homo sapiens, UniProt O95076 139-225, N203S) (O95076 139-225 N203S): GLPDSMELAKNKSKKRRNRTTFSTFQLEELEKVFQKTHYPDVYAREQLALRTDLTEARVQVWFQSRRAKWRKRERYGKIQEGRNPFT

Chain of ALX4 (Homo sapiens, UniProt Q9H161 200-286, Q225E) (Q9H161 200-286 Q225E): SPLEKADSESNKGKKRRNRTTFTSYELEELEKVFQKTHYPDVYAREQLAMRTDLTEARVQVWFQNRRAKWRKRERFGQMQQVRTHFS
Chain of ALX1 (Homo sapiens, UniProt Q15699 118-204, L144R) (Q15699 118-204 L144R): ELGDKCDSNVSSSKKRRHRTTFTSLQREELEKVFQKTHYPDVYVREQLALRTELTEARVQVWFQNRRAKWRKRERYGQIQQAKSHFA
Chain of HESX1 (Homo sapiens, UniProt Q9UBX0 95-180, P111T) (Q9UBX0 95-180 P111T): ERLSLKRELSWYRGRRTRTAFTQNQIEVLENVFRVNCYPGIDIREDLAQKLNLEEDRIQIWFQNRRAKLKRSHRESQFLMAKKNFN
Chain of ALX1 (Homo sapiens, UniProt Q15699 118-204, L144V) (Q15699 118-204 L144V): as the sequence (Q15699 118-204 L144R) above, with R27V counted along it
Chain of ALX4 (Homo sapiens, UniProt Q9H161 200-286) (Q9H161 200-286): as the sequence (Q9H161 200-286 Q225E) above, with E26Q counted along it
Chain of ALX3 (Homo sapiens, UniProt O95076 139-225, L168V) (O95076 139-225 L168V): as the sequence (O95076 139-225 N203S) above, with L30V, S65N counted along it
Chain of PROP1 (Homo sapiens, UniProt O75360 56-141, F88S) (O75360 56-141 F88S): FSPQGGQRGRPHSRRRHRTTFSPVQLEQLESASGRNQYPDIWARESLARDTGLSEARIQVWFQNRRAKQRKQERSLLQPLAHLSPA
Chain of ALX3 (Homo sapiens, UniProt O95076 139-225) (O95076 139-225): as the sequence (O95076 139-225 N203S) above, with S65N counted along it
Chain of HESX1 (Homo sapiens, UniProt Q9UBX0 95-180) (Q9UBX0 95-180): as the sequence (Q9UBX0 95-180 P111T) above, with T17P counted along it
Chain of ALX3 (Homo sapiens, UniProt O95076 139-225, N203Q) (O95076 139-225 N203Q): as the sequence (O95076 139-225 N203S) above, with S65Q counted along it
Chain of HESX1 (Homo sapiens, UniProt Q9UBX0 95-180, F115L) (Q9UBX0 95-180 F115L): as the sequence (Q9UBX0 95-180 P111T) above, with T17P, F21L counted along it
Chain of ALX1 (Homo sapiens, UniProt Q15699 118-204) (Q15699 118-204): as the sequence (Q15699 118-204 L144R) above, with R27L counted along it
Chain of PROP1 (Homo sapiens, UniProt O75360 56-141) (O75360 56-141): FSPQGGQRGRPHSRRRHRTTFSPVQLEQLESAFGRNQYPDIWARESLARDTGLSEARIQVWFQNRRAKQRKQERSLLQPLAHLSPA
Chain of HESX1 (Homo sapiens, UniProt Q9UBX0 95-180, R109Q) (Q9UBX0 95-180 R109Q): as the sequence (Q9UBX0 95-180 P111T) above, with R15Q, T17P counted along it
Chain of SHOX (Homo sapiens, UniProt O15266 103-189, R173C) (O15266 103-189 R173C): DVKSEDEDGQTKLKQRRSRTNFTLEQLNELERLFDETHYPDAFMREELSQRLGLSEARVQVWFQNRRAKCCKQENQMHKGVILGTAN
Chain of ALX3 (Homo sapiens, UniProt O95076 139-225, L168Q) (O95076 139-225 L168Q): as the sequence (O95076 139-225 N203S) above, with L30Q, S65N counted along it
Chain of PROP1 (Homo sapiens, UniProt O75360 56-141, R99H) (O75360 56-141 R99H): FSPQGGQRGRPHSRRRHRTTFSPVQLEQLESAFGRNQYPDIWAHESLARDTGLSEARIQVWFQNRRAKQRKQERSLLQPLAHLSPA
Chain of SHOX (Homo sapiens, UniProt O15266 103-189) (O15266 103-189): as the sequence (O15266 103-189 R173C) above, with C71R counted along it
Chain of HESX1 (Homo sapiens, UniProt Q9UBX0 95-180, R165K) (Q9UBX0 95-180 R165K): as the sequence (Q9UBX0 95-180 P111T) above, with T17P, R71K counted along it

Sequence | binding signal (HESX1 [1]) | binding signal (SHOX [2]) | binding signal (ALX4 [3]) | binding signal (ALX4 [4]) | binding signal (HESX1 [5]) | binding signal (ALX1 [6]) | binding signal (ALX3 [7]) | binding signal (SHOX [8]) | binding signal (ALX1 [9]) | binding signal (ALX3 [10]) | binding signal (PROP1 [11]) | binding signal (HESX1 [12]) | binding signal (PROP1 [13]) | binding signal (ALX3 [14]) | binding signal (HESX1 [15]) | binding signal (ALX3 [16]) | binding signal (PROP1 [17]) | binding signal (HESX1 [18]) | binding signal (ALX1 [19]) | binding signal (ALX3 [20])
AGCAATTA | 12.6 upbm affinity estimate (log intensity, higher = more binding, comparable within an allelic series) | 11.9 upbm affinity estimate (log intensity, higher = more binding, comparable within an allelic series) | 13.8 upbm affinity estimate (log intensity, higher = more binding, comparable within an allelic series) | 13 upbm affinity estimate (log intensity, higher = more binding, comparable within an allelic series) | 12.7 upbm affinity estimate (log intensity, higher = more binding, comparable within an allelic series) | 11.6 upbm affinity estimate (log intensity, higher = more binding, comparable within an allelic series) | 8.32 upbm affinity estimate (log intensity, higher = more binding, comparable within an allelic series) | 9.41 upbm affinity estimate (log intensity, higher = more binding, comparable within an allelic series) | 11.3 upbm affinity estimate (log intensity, higher = more binding, comparable within an allelic series) | 12.4 upbm affinity estimate (log intensity, higher = more binding, comparable within an allelic series) | 11.4 upbm affinity estimate (log intensity, higher = more binding, comparable within an allelic series) | 9.19 upbm affinity estimate (log intensity, higher = more binding, comparable within an allelic series) | 11.4 upbm affinity estimate (log intensity, higher = more binding, comparable within an allelic series) | 10.5 upbm affinity estimate (log intensity, higher = more binding, comparable within an allelic series) | 11.1 upbm affinity estimate (log intensity, higher = more binding, comparable within an allelic series) | 9.97 upbm affinity estimate (log intensity, higher = more binding, comparable within an allelic series) | 7.59 upbm affinity estimate (log intensity, higher = more binding, comparable within an allelic series) | 7.88 upbm affinity estimate (log intensity, higher = more binding, comparable within an allelic series) | 12.2 upbm affinity estimate (log intensity, higher = more binding, comparable within an allelic series) | 8.41 upbm affinity estimate (log intensity, higher = more binding, comparable within an allelic series)
ACTAATTA | 13.9 upbm affinity estimate (log intensity, higher = more binding, comparable within an allelic series) | 13.2 upbm affinity estimate (log intensity, higher = more binding, comparable within an allelic series) | 14.4 upbm affinity estimate (log intensity, higher = more binding, comparable within an allelic series) | 14.3 upbm affinity estimate (log intensity, higher = more binding, comparable within an allelic series) | 13.5 upbm affinity estimate (log intensity, higher = more binding, comparable within an allelic series) | 12.4 upbm affinity estimate (log intensity, higher = more binding, comparable within an allelic series) | 8.59 upbm affinity estimate (log intensity, higher = more binding, comparable within an allelic series) | 10.6 upbm affinity estimate (log intensity, higher = more binding, comparable within an allelic series) | 12 upbm affinity estimate (log intensity, higher = more binding, comparable within an allelic series) | 12.9 upbm affinity estimate (log intensity, higher = more binding, comparable within an allelic series) | 12.2 upbm affinity estimate (log intensity, higher = more binding, comparable within an allelic series) | 10.5 upbm affinity estimate (log intensity, higher = more binding, comparable within an allelic series) | 12.4 upbm affinity estimate (log intensity, higher = more binding, comparable within an allelic series) | 11.5 upbm affinity estimate (log intensity, higher = more binding, comparable within an allelic series) | 12.4 upbm affinity estimate (log intensity, higher = more binding, comparable within an allelic series) | 11.2 upbm affinity estimate (log intensity, higher = more binding, comparable within an allelic series) | 8.34 upbm affinity estimate (log intensity, higher = more binding, comparable within an allelic series) | 8.35 upbm affinity estimate (log intensity, higher = more binding, comparable within an allelic series) | 13 upbm affinity estimate (log intensity, higher = more binding, comparable within an allelic series) | 8.73 upbm affinity estimate (log intensity, higher = more binding, comparable within an allelic series)
CCTAATTA | 13.4 upbm affinity estimate (log intensity, higher = more binding, comparable within an allelic series) | 13 upbm affinity estimate (log intensity, higher = more binding, comparable within an allelic series) | 14.5 upbm affinity estimate (log intensity, higher = more binding, comparable within an allelic series) | 14.1 upbm affinity estimate (log intensity, higher = more binding, comparable within an allelic series) | 13.3 upbm affinity estimate (log intensity, higher = more binding, comparable within an allelic series) | 12.2 upbm affinity estimate (log intensity, higher = more binding, comparable within an allelic series) | 8.45 upbm affinity estimate (log intensity, higher = more binding, comparable within an allelic series) | 10.4 upbm affinity estimate (log intensity, higher = more binding, comparable within an allelic series) | 11.8 upbm affinity estimate (log intensity, higher = more binding, comparable within an allelic series) | 12.9 upbm affinity estimate (log intensity, higher = more binding, comparable within an allelic series) | 12.1 upbm affinity estimate (log intensity, higher = more binding, comparable within an allelic series) | 9.96 upbm affinity estimate (log intensity, higher = more binding, comparable within an allelic series) | 12.2 upbm affinity estimate (log intensity, higher = more binding, comparable within an allelic series) | 11.2 upbm affinity estimate (log intensity, higher = more binding, comparable within an allelic series) | 12 upbm affinity estimate (log intensity, higher = more binding, comparable within an allelic series) | 10.8 upbm affinity estimate (log intensity, higher = more binding, comparable within an allelic series) | 7.86 upbm affinity estimate (log intensity, higher = more binding, comparable within an allelic series) | 8.21 upbm affinity estimate (log intensity, higher = more binding, comparable within an allelic series) | 12.9 upbm affinity estimate (log intensity, higher = more binding, comparable within an allelic series) | 8.58 upbm affinity estimate (log intensity, higher = more binding, comparable within an allelic series)
CAATTAAG | 13 upbm affinity estimate (log intensity, higher = more binding, comparable within an allelic series) | 12.3 upbm affinity estimate (log intensity, higher = more binding, comparable within an allelic series) | 13.9 upbm affinity estimate (log intensity, higher = more binding, comparable within an allelic series) | 13.4 upbm affinity estimate (log intensity, higher = more binding, comparable within an allelic series) | 12.9 upbm affinity estimate (log intensity, higher = more binding, comparable within an allelic series) | 11.7 upbm affinity estimate (log intensity, higher = more binding, comparable within an allelic series) | 8.48 upbm affinity estimate (log intensity, higher = more binding, comparable within an allelic series) | 10.1 upbm affinity estimate (log intensity, higher = more binding, comparable within an allelic series) | 11.4 upbm affinity estimate (log intensity, higher = more binding, comparable within an allelic series) | 12.5 upbm affinity estimate (log intensity, higher = more binding, comparable within an allelic series) | 11.6 upbm affinity estimate (log intensity, higher = more binding, comparable within an allelic series) | 9.81 upbm affinity estimate (log intensity, higher = more binding, comparable within an allelic series) | 11.8 upbm affinity estimate (log intensity, higher = more binding, comparable within an allelic series) | 10.7 upbm affinity estimate (log intensity, higher = more binding, comparable within an allelic series) | 11.7 upbm affinity estimate (log intensity, higher = more binding, comparable within an allelic series) | 10.2 upbm affinity estimate (log intensity, higher = more binding, comparable within an allelic series) | 7.75 upbm affinity estimate (log intensity, higher = more binding, comparable within an allelic series) | 7.88 upbm affinity estimate (log intensity, higher = more binding, comparable within an allelic series) | 12.3 upbm affinity estimate (log intensity, higher = more binding, comparable within an allelic series) | 8.56 upbm affinity estimate (log intensity, higher = more binding, comparable within an allelic series)
CCCCGGCG | 6.58 upbm affinity estimate (log intensity, higher = more binding, comparable within an allelic series) | 6.85 upbm affinity estimate (log intensity, higher = more binding, comparable within an allelic series) | – | – | 6.57 upbm affinity estimate (log intensity, higher = more binding, comparable within an allelic series) | – | 7.82 upbm affinity estimate (log intensity, higher = more binding, comparable within an allelic series) | 7.05 upbm affinity estimate (log intensity, higher = more binding, comparable within an allelic series) | – | 7.76 upbm affinity estimate (log intensity, higher = more binding, comparable within an allelic series) | – | 6.61 upbm affinity estimate (log intensity, higher = more binding, comparable within an allelic series) | – | 7.73 upbm affinity estimate (log intensity, higher = more binding, comparable within an allelic series) | 6.61 upbm affinity estimate (log intensity, higher = more binding, comparable within an allelic series) | 7.68 upbm affinity estimate (log intensity, higher = more binding, comparable within an allelic series) | – | 6.51 upbm affinity estimate (log intensity, higher = more binding, comparable within an allelic series) | – | 7.81 upbm affinity estimate (log intensity, higher = more binding, comparable within an allelic series)
TAATTGCA | 12 upbm affinity estimate (log intensity, higher = more binding, comparable within an allelic series) | 11.4 upbm affinity estimate (log intensity, higher = more binding, comparable within an allelic series) | – | – | 12.1 upbm affinity estimate (log intensity, higher = more binding, comparable within an allelic series) | – | – | 9.1 upbm affinity estimate (log intensity, higher = more binding, comparable within an allelic series) | – | – | 11.1 upbm affinity estimate (log intensity, higher = more binding, comparable within an allelic series) | 8.74 upbm affinity estimate (log intensity, higher = more binding, comparable within an allelic series) | 11.1 upbm affinity estimate (log intensity, higher = more binding, comparable within an allelic series) | 10.2 upbm affinity estimate (log intensity, higher = more binding, comparable within an allelic series) | 10.6 upbm affinity estimate (log intensity, higher = more binding, comparable within an allelic series) | – | 7.7 upbm affinity estimate (log intensity, higher = more binding, comparable within an allelic series) | 7.5 upbm affinity estimate (log intensity, higher = more binding, comparable within an allelic series) | – | –
AACAATTA | 12 upbm affinity estimate (log intensity, higher = more binding, comparable within an allelic series) | 11.5 upbm affinity estimate (log intensity, higher = more binding, comparable within an allelic series) | 13.6 upbm affinity estimate (log intensity, higher = more binding, comparable within an allelic series) | 12.8 upbm affinity estimate (log intensity, higher = more binding, comparable within an allelic series) | 12.2 upbm affinity estimate (log intensity, higher = more binding, comparable within an allelic series) | – | 8.48 upbm affinity estimate (log intensity, higher = more binding, comparable within an allelic series) | 9.19 upbm affinity estimate (log intensity, higher = more binding, comparable within an allelic series) | – | 12.2 upbm affinity estimate (log intensity, higher = more binding, comparable within an allelic series) | 11.1 upbm affinity estimate (log intensity, higher = more binding, comparable within an allelic series) | 8.73 upbm affinity estimate (log intensity, higher = more binding, comparable within an allelic series) | 11.2 upbm affinity estimate (log intensity, higher = more binding, comparable within an allelic series) | 10.3 upbm affinity estimate (log intensity, higher = more binding, comparable within an allelic series) | 10.6 upbm affinity estimate (log intensity, higher = more binding, comparable within an allelic series) | 9.75 upbm affinity estimate (log intensity, higher = more binding, comparable within an allelic series) | 7.78 upbm affinity estimate (log intensity, higher = more binding, comparable within an allelic series) | 7.66 upbm affinity estimate (log intensity, higher = more binding, comparable within an allelic series) | – | 8.6 upbm affinity estimate (log intensity, higher = more binding, comparable within an allelic series)
TAATTAGA | 13.5 upbm affinity estimate (log intensity, higher = more binding, comparable within an allelic series) | 13.1 upbm affinity estimate (log intensity, higher = more binding, comparable within an allelic series) | 14.5 upbm affinity estimate (log intensity, higher = more binding, comparable within an allelic series) | 14.2 upbm affinity estimate (log intensity, higher = more binding, comparable within an allelic series) | 13.5 upbm affinity estimate (log intensity, higher = more binding, comparable within an allelic series) | 12.3 upbm affinity estimate (log intensity, higher = more binding, comparable within an allelic series) | 8.56 upbm affinity estimate (log intensity, higher = more binding, comparable within an allelic series) | 10.5 upbm affinity estimate (log intensity, higher = more binding, comparable within an allelic series) | 12 upbm affinity estimate (log intensity, higher = more binding, comparable within an allelic series) | 12.9 upbm affinity estimate (log intensity, higher = more binding, comparable within an allelic series) | 12.2 upbm affinity estimate (log intensity, higher = more binding, comparable within an allelic series) | 10 upbm affinity estimate (log intensity, higher = more binding, comparable within an allelic series) | 12.2 upbm affinity estimate (log intensity, higher = more binding, comparable within an allelic series) | 11.3 upbm affinity estimate (log intensity, higher = more binding, comparable within an allelic series) | 12.1 upbm affinity estimate (log intensity, higher = more binding, comparable within an allelic series) | 10.9 upbm affinity estimate (log intensity, higher = more binding, comparable within an allelic series) | 8.08 upbm affinity estimate (log intensity, higher = more binding, comparable within an allelic series) | 8.35 upbm affinity estimate (log intensity, higher = more binding, comparable within an allelic series) | 13 upbm affinity estimate (log intensity, higher = more binding, comparable within an allelic series) | 8.71 upbm affinity estimate (log intensity, higher = more binding, comparable within an allelic series)

— publication PMC11006913
